54 compounds from PubChem BioAssay AID1117361 (Southern Research Institute, 2015) can be followed below.

The structures appear in SMILES notation. Screen size: about 3,600 compounds; about 900 (25%) were called active. Only a sample is shown. Entries with a potency or affinity are not part of this list. Values without a mark were called inactive. The rule behind the calls is not given here.

The target of the assay is Protein Tat (Human immunodeficiency virus type 1 group M subtype B (isolate HXB2)) (UniProt P04608). Put plainly: inhibitors of Tat binding to TAR RNA, dose response, counter-screen for Vif-APOBEC3G degradation inhibitor project, biochemical, fluorescence polarization, FAM-labeled TAR RNA (AID 1117361). The settings on record: outcome: dose series up to 100 µM unless noted; series mostly up to 100 µM; inhibition: at the top concentration. (In general: The purpose of a counterscreen is to sort out artefacts and off-target activity.)
Turning to `CCN(CC)S(=O)(=O)N1CCC(C(=O)NCC2COc3ccccc3O2)CC1` (centres undefined), the outcome was inactive.

Take `N/C(=N\OC(=O)COc1ccc([N+](=O)[O-])cc1)c1cccnc1`: the compound was classed as inactive.

As to `O=C(NCc1cccc(F)c1)C1CCN(S(=O)(=O)Cc2ccccc2)CC1`, the compound was called inactive.

As for `O=C(CSc1nnc(Cc2ccc(Cl)cc2)o1)Nc1ccccc1`, the outcome was inactive.

As for `CC1CCCC(NC(=O)Cn2cc3c(n2)CCCCC3)C1C` (centres undefined), the outcome was inactive.

For `COCCn1cc(C(=O)NCc2cccs2)c2c3ccccc3n(C)c2c1=O`, the inhibition (usually the drop in the measured response relative to a control, in per cent) was 12.8%.

As for `Cc1ccc2c(c1)N=C(c1ccc(Cl)cc1)CO2`, the “inhibition” value is 11.6%.

With `COc1ccc(NC(=O)Nc2cccs2)cc1OC`, the “inhibition” value was 10.9%.

For the compound `CCOC(=O)C1CCCN(C(=O)c2ccc3c(c2)OCO3)C1` (centres undefined), the outcome was inactive.

For the compound `CCOC(=O)C1CCCN(c2c(NCCN(CC)c3ccccc3)c(=O)c2=O)C1` (centres undefined), the “inhibition” value is 1.35%.

With `COc1cc(C(=O)Oc2cccc(Nc3ncnc4ccccc34)c2)cc(OC)c1OC`, the “inhibition” value was 3.41%.

On to `COc1ccc2c(c1)C1CC(C)(NC(=O)C1C(=O)c1ccccc1)O2` (centres undefined), for which the “inhibition” value is 2.03%.

In the case of `COc1cc(/C=N/N=C2/NC(=O)C(c3ccccc3)S2)ccc1O` (centres undefined), the compound was called inactive.

As for `COc1ccc(/C=N/N=C2/NC(=O)C(c3ccccc3)S2)c(OC)c1` (centres undefined), the “inhibition” value is 5.41%.

In the case of `Cc1[nH]c2ccccc2c1C(=O)CN1C(=O)NC(C)(c2ccc(Cl)cc2Cl)C1=O` (centres undefined), the “inhibition” value was 3.41%.

In the case of `CCN(CC(=O)NCc1cccs1)C(=O)c1ccc([N+](=O)[O-])o1`, the call was inactive.

For `COc1cccc(NC(=O)CN(C)C(=O)CCCc2nc3ccccc3s2)c1`, the “inhibition” value is 1%.

Regarding `CN(CC(=O)Nc1cccc(F)c1)C(=O)c1cc(-c2ccco2)nc2ccccc12`, the “inhibition” value is 16.4%.

Turning to `COc1ccc(OC)c(NC(=O)COC(=O)c2ccc(OC)c(S(=O)(=O)N3CCOCC3)c2)c1`, the “inhibition” value is 0.82%.

Regarding `COc1ccc(C(=O)Nc2cccnc2)cc1S(=O)(=O)N1CCOCC1`, the “inhibition” value was 6.76%.

On to `Cc1cc(C)n2nc(C(=O)OCC(=O)N(C)CC(=O)Nc3ccc(F)cc3)nc2n1`, for which the “inhibition” value is 10.7%.

On to `COc1ccc(-c2cc(C(=O)N(C)CC(=O)Nc3ccccc3Br)c3ccccc3n2)cc1OC`, for which the compound was called inactive.

For the compound `CC(=NC1CCCC1)c1c(C)[nH]n(-c2nc3ccccc3s2)c1=O`, the result was inactive.

As for `c1ccc(-c2cc(-c3nnc4n3N=C(c3ccc5ccccc5c3)CS4)[nH]n2)cc1`, the “inhibition” value is 2.03%.

For the compound `O=[N+]([O-])c1cccc(/C(=N/N=C/c2ccccc2Br)C23CN4CN(CN(C4)C2)C3)c1`, the outcome is “inactive [at 50 µM]”.

For `COC(=O)c1c(NC(=O)COC(=O)c2ccc(NC(=O)CC#N)cc2)sc2c1CCCCC2`, the “inhibition” value is 4.95%.

With `O=C(CSc1nc2cc([N+](=O)[O-])ccc2n1-c1ccccc1)NCc1ccc2c(c1)OCO2`, the compound was classed as inactive.

Take `CCCc1ccc(-c2csc(NC(=O)Cc3cccs3)n2)cc1`: the outcome was inactive.

Consider `COC(=O)C1=C(N)Oc2cc(C)n(Cc3cccnc3)c(=O)c2C1c1cccc(OC)c1OC` (centres undefined), for which the “inhibition” value was 5.41%.

In the case of `O=C(OCN1C(=O)c2ccccc2C1=O)C1CCCCC1`, the “inhibition” value was 8.87%.

For the compound `COc1cc(-c2n[nH]c(=O)o2)cc(OC)c1OC`, the “inhibition” value was 2.73%.

With `COC(=O)/C(=C\Nc1ccccc1)NC(=O)c1ccc(Cl)cc1Cl`, the “inhibition” value is 0.68%.

`CCOc1ccc2nc(NC(=O)CN3CCN(c4ccccn4)CC3)sc2c1`: the “inhibition” value was 4.77%.

Turning to `CC1=C(C(=O)OC2CCCCC2)C(c2ccc(C)o2)C2=C(CCCC2=O)N1` (centres undefined), the “inhibition” value is 0.68%.

`CCOc1ccc(N(C(C)C(=O)NC2CCCCCC2)S(C)(=O)=O)cc1` (centres undefined): the “inhibition” value was 2.73%.

For `CC(NC(=O)/C(C#N)=C/c1cn[nH]c1-c1ccccc1)c1ccccc1` (centres undefined), the call was inactive.

For the compound `CCCC[C@@H]1CNC(=S)N1CCc1cccc2ccccc12`, the call was inactive.

As to `Cc1nn(Cc2ccc(F)cc2)c(C)c1NC(=O)c1noc2c1CCc1ccccc1-2`, the “inhibition” value was 0.68%.

On to `N=c1ccn(Cc2ccc(Cl)cc2)cc1`, for which the “inhibition” value was 4.73%.

As for `C=CCc1c(C)nc(C)nc1N/N=C/c1ccc(F)cc1`, the “inhibition” value is 1.36%.

As to `COCCNC(=S)c1ccc(OC)cc1`, the “inhibition” value is 6.08%.

In the case of `CCN(CC)S(=O)(=O)c1ccc(C(=O)NCc2n[nH]c(=S)n2-c2ccccc2OC)cc1`, the outcome was inactive.

Take `Clc1ccc2nc3ccccn3c2c1`: the result was inactive.

`Cc1ccc(N=Cc2nc(-c3ccco3)oc2O)cc1`: the “inhibition” value was 10.1%.

As for `O=C(NC1CCCCC1)n1c(=O)oc2cc(S(=O)(=O)N3CCCCC3)ccc21`, the “inhibition” value is 3.38%.

Take `CC(C)Cn1c(N)c(C(=O)NCc2cccs2)c2nc3ccccc3nc21`: the compound was called inactive.

For the compound `COC(=O)c1ccc(-n2nnnc2SCC(=O)Nc2cc(OC)ccc2OC)cc1`, the “inhibition” value is 9.55%.

As to `CCOC(=O)N1CCC(N2Cc3cccc(C(=O)Nc4cc(F)ccc4F)c3C2=O)CC1`, the “inhibition” value is 4.73%.

For the compound `CC1(C)CC(=O)C=C(Nc2ccccc2NC(=O)c2cnccn2)C1`, the “inhibition” value is 19.6%.

For the compound `CCC(C)NS(=O)(=O)c1ccc(NS(=O)(=O)c2ccc(F)cc2)cc1` (centres undefined), the outcome was inactive.

As for `O=C(CCc1c[nH]c2ccccc12)N1CCN(c2ccc(O)cc2)CC1`, the outcome was inactive.

On to `CC(C)CN1C(=O)c2ccc(C(=O)Nc3ccc(O)cc3C(=O)O)cc2C1=O`, for which the compound was called inactive.

Regarding `COC(=O)c1c(NC(=O)CC2NCCNC2=O)sc2c1CCCC2` (centres undefined), the outcome was inactive.

Turning to `Cc1nn(CC(=O)Nc2ccccn2)c(C)c1Br`, the compound was classed as inactive.
